Test results from ChEMBL document CHEMBL4513146, “CO-ADD screening of Karazin Kharkiv National University (Ukraine) compounds”.
Potency and affinity values are given separately.

Experiments:
[1] = test system: Staphylococcus aureus; conditions: Concentration 32 ug.mL-1;; ASSAY_TEST Inhibition of Bacterial Growth; detection method Absorption (OD600); MEDIA CAMHB; plate type 384well; NBS; CORNING #3640; time 18 hr
[2] = test system: Escherichia coli; conditions: Concentration 32 ug.mL-1;; ASSAY_TEST Inhibition of Bacterial Growth; detection method Absorption (OD600); MEDIA CAMHB; plate type 384well; NBS; CORNING #3640; time 18 hr

| SMILES | Inhibition [1] [%] | Inhibition [2] [%] |
| --- | --- | --- |
| COc1ccc(-n2ccn3c(-c4ccc([N+](=O)[O-])cc4)nnc3c2=O)cc1 | 12.69 | -0.05 |
| COc1ccc(N2CCN(C(=O)Cn3nc4c(Oc5ccc(C)cc5)nccn4c3=O)CC2)cc1 | 4.51 | -5.74 |
| Cc1ccc(Oc2nccn3c(=O)n(CC(=O)Nc4cccc(Cl)c4)nc23)cc1 | -3.9 | -9.06 |
| COc1ccc(OC)c(NC(=O)Cn2nc3c(SCc4ccc(Cl)cc4)nccn3c2=O)c1 | -7.47 | -4.33 |
| Cc1cc(NC(=O)CSc2nc3ccccc3n3cnnc23)ccc1Br | 13.29 | 3.15 |
| CC(C)c1nnc2c(SCC(=O)Nc3ccc(Cl)cc3C(F)(F)F)nc3ccccc3n12 | 2.01 | -15.72 |
| CC(=O)c1ccc(NC(=O)Cn2nc3ccc(-c4ccccc4)nn3c2=O)cc1 | 7.56 | -5.17 |
| COc1ccc(NC(=O)CSc2nnc3ccc(C(=O)Nc4cccc(F)c4)cn23)cc1 | 8.78 | 3.37 |
| CC(C)c1nnc2c(=O)n(CC(=O)Nc3cccc(Br)c3)c3ccccc3n12 | 13.16 | -0.75 |
| COc1cccc(Cn2nc3c(=O)n(-c4cccc(Cl)c4C)ccn3c2=O)c1 | -6.87 | -16.22 |
| COc1ccccc1NC(=O)Cn1nc2c(Sc3ccccc3)nccn2c1=O | -14.27 | -3.78 |
| CC(C)c1ccc(Oc2nc3ccccc3n3c(=O)n(CC(=O)Nc4ccc5c(c4)OCO5)nc23)cc1 | 7.37 | 4.92 |
| CCOc1ccc(NC(=O)Cn2nc3c4c5c(sc4ncn3c2=O)CCCC5)cc1 | -17.71 | 0.82 |
| COC(=O)c1ccc(CN(c2cccc(F)c2)S(=O)(=O)c2ccc3nncn3c2)o1 | 9.42 | -3.46 |
| Cc1ccc(NC(=O)Cn2nc3c(SCc4ccc(Cl)cc4)nccn3c2=O)c(C)c1 | 10.91 | -3.69 |
| Cc1nnc2ccc(S(=O)(=O)N(CC(=O)OC(C)(C)C)c3ccc4c(c3)OCO4)cn12 | 2.93 | -7.09 |

| SMILES | Inhibition [1] [%] | Inhibition [2] [%] |
| --- | --- | --- |
| CC(C)(C)NC(=O)Cn1nc2n(Cc3ccco3)c(=O)c3sccc3n2c1=O | -2.47 | -8.7 |
| COc1ccccc1N1CCN(C(=O)Cn2nc3ccc(-c4ccccc4)nn3c2=O)CC1 | -11.69 | -1.16 |
| CCN(C(=O)CSc1nnc2c3cc(-c4ccc(OC)cc4)nn3ccn12)c1ccccc1 | 5.44 | -0.03 |
| COc1ccc(OC)c(NC(=O)Cn2nc3ccc(-c4ccc(Cl)cc4)nn3c2=O)c1 | 10.25 | -2.3 |
| CCCCn1c(=O)c2sccc2n2c(CCC(=O)NCCC34CC5CC(CC(C5)C3)C4)nnc12 | 7.09 | 0.44 |
| Cc1ccc(C)c(CSc2nnc3c(=O)n(-c4ccc(F)c(F)c4)ccn23)c1 | 21.94 | -0.2 |
| COc1ccc(-c2cc3c4nn(CC(=O)Nc5cc(C)ccc5OC)c(=O)n4ccn3n2)cc1 | 1.5 | -0.57 |
| COc1cc(-c2nnc3c(=O)n(Cc4ccc(Cl)cc4)ccn23)cc(OC)c1OC | 11.84 | -0.28 |
| CC(C)c1ccc(CNC(=O)CCc2nnc3c(N4CCCCC4)nc4ccccc4n23)cc1 | 3.73 | -5.19 |
| COc1ccc(NC(=O)Cn2nc3c4cc(-c5ccc(C)cc5)nn4ccn3c2=O)cc1Cl | -6.7 | -3.03 |
| COC(=O)c1ccccc1NC(=O)Cn1nc2c(Oc3ccccc3)nccn2c1=O | 8.3 | -3.16 |
| O=c1c2nnc(SCc3cccc(C(F)(F)F)c3)n2ccn1-c1ccc(Br)cc1 | 11.27 | -4.81 |
| Cc1ccc(N(CC(=O)OC(C)(C)C)S(=O)(=O)c2cccn3cnnc23)cc1 | 15.19 | -3.99 |
| COc1ccc(NC(=O)Cn2nc3c(Sc4cccc(C)c4)nccn3c2=O)cc1Cl | -3.33 | -13.54 |
| Cc1ccc(Oc2nccn3c(=O)n(CC(=O)Nc4cccc(Br)c4)nc23)cc1 | 4.81 | -7.18 |
| Cc1cc(C)cc(Oc2nc3ccccc3n3c(=O)n(CC(=O)Nc4ccc5c(c4)OCO5)nc23)c1 | 0.02 | -5.83 |
